Source: PubChem BioAssay (EPA / NIEHS)
Several values for one entry are separate records, joined by “and”; a condition that tells them apart may be missing. Equal entries are not always repeated. Results filed as inconclusive are left out. More than one record can exist for a structure, and the calls need not agree. Activity calls are given as the source filed them. Rule for the calls, unless noted: active = hit-call score of the fitted dose curve at least 0.9, where 1 is the maximum; inactive = score below 0.9.

Tests used:
[1] = read-out: Interleukin-8 (IL8), CXCL8 (gene 3576); assay: BSK_3C_IL8: BioMAP Diversity Plus: 3C Assay for Interleukin-8 (IL8) Biomarker Activity (AID 2283020); conditions: primary human endothelial cells (HUVEC); actives raise or lower the signal
Summary of the method: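 Primary human umbilical vein endothelial cells were dosed for 24 h. IL-8 was quantified by ELISA and fitted bidirectionally against DMSO. Cytotoxicity was assessed in parallel cultures by SRB staining at 560 nm.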

[2] = read-out: Monokine induced gamma interferon (MIG), CXCL9 (gene 4283); assay: BSK_3C_MIG: BioMAP Diversity Plus: 3C Assay for Monokine induced gamma interferon (MIG) Biomarker Activity (AID 2283021); conditions: primary human endothelial cells (HUVEC); actives raise or lower the signal;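 for AC50: MIG protein level measured by immunoassay in the treated endothelial cultures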
Summary of the method: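 HUVEC primary endothelial cultures dosed with chemical; MIG quantified by ELISA at 24 h. Data fitted bidirectionally against DMSO control, with parallel SRB total-protein staining for cytotoxicity.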

[3] = BSK_3C_SRB: Viability Assessment in the BioMAP Diversity Plus: 3C Assay (AID 2283023); conditions: primary human endothelial cells (HUVEC);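 note: fitted both ways against DMSO so a hit may be signal rise or drop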
Summary of the method: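 HUVEC, 24 h post-dose; 10% TCA fix, 0.1% SRB stain, A560 nm. Bidirectional curve fit vs DMSO negative control.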

[4] = read-out: Matrix Metallopeptidase 1 (MMP1), MMP1 (gene 4312); assay: BSK_BE3C_MMP1: BioMAP Diversity Plus: BE3C Assay for Matrix Metallopeptidase 1 (MMP1) Biomarker Activity (AID 2283024); conditions: primary human bronchial epithelial cells; actives raise or lower the signal
Summary of the method: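 Human primary bronchial epithelial cells (BE3C system) dosed for 24 h; MMP-1 quantified by ELISA. Bidirectional fit against DMSO; cytotoxicity tracked in parallel cultures by SRB total-protein staining.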

[5] = BSK_3C_Vis: BioMAP Diversity Plus: 3C Assay for Morphology Visualization (AID 2283025); conditions: primary human endothelial cells (HUVEC);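 note: fitted both ways so gain or loss versus DMSO counts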;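 for AC50: light microscopy image of cell morphology used as background control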
Summary of the method: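 Human umbilical vein endothelial cell morphology was inspected by light microscopy 24 h after chemical dosing; scored bidirectionally relative to DMSO.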

[6] = read-out: Pselectin, SELP (gene 6403); assay: BSK_4H_Pselectin: BioMAP Diversity Plus: 4H Assay for Pselectin Biomarker Activity (AID 2283026); conditions: primary human endothelial cells (HUVEC); actives raise or lower the signal
Summary of the method: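 Primary human umbilical vein endothelial cells were treated 24 h, and cell-surface P-selectin was then quantified by ELISA. Bidirectional fit versus DMSO; cytotoxicity checked in parallel cultures by SRB total-protein staining.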

[7] = BSK_4H_SRB: Viability Assessment in the BioMAP Diversity Plus: 4H Assay (AID 2283027); conditions: primary human endothelial cells (HUVEC);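 note: cells exposed to compound for 24 h before staining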;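 for AC50: curves fitted both ways versus DMSO so AC50 may be loss or gain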
Summary of the method: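 Human umbilical vein endothelial cells, 24 h after chemical dosing; total protein measured by 0.1% sulforhodamine B staining after 10% TCA fixation, read at 560 nm. Bidirectional fitting against DMSO.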

[8] = BSK_BE3C_SRB: Viability Assessment in the BioMAP Diversity Plus: BE3C Assay (AID 2283028); conditions: primary human bronchial epithelial cells;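 for AC50: fitted both ways so AC50 may mark signal gain or loss versus DMSO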
Summary of the method: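 Primary human bronchial epithelium; chemical dosing, 24 h; 10% TCA fix, 0.1% SRB stain, A560; bidirectional fit vs DMSO baseline.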

[9] = read-out: Thrombomodulin, THBD (gene 7056); assay: BSK_3C_Thrombomodulin: BioMAP Diversity Plus: 3C Assay for Thrombomodulin Biomarker Activity (AID 2283029); conditions: primary human endothelial cells (HUVEC); actives raise or lower the signal
Summary of the method: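 Human umbilical vein endothelial cells were exposed to chemicals for 24 h; cell-surface thrombomodulin quantified by ELISA, with bidirectional fitting against DMSO baseline.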

[10] = target: human Vitamin D Receptor (VDR), VDR (gene 7421) (UniProt P11473); assay: ATG_VDR_TRANS: Attagene TRANS-FACTORIAL HepG2 Assay for human Vitamin D Receptor (VDR) (AID 2283022; active = hit-call score of the fitted dose curve at least 0.9, where 1 is the maximum)
Summary of the method: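 RT-PCR/capillary electrophoresis read-out of reporter mRNA induction in transiently transfected HepG2; 24 h dosing; chimeric NR-Gal4 (TRANS format); gain-of-signal fit against DMSO baseline.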

Measured: AC50

Chain of human Vitamin D Receptor (VDR), VDR (gene 7421) (P11473 whole entry, looked up, the tested form may be a part): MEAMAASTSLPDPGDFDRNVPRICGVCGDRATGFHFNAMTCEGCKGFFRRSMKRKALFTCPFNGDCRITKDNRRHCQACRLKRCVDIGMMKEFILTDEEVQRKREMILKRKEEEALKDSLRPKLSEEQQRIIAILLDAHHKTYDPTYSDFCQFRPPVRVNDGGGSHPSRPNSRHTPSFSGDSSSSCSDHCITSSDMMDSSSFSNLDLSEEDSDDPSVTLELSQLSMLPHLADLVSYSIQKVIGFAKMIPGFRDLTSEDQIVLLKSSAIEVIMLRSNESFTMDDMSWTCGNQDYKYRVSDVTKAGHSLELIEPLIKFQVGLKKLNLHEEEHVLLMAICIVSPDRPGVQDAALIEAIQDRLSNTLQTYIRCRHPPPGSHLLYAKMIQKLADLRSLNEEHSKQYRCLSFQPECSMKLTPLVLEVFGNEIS

CC(C)C(=O)OCC(C)(C)C(OC(=O)C(C)C)C(C)C (configuration not stated)
not listed: [10]
inactive: all other assays above

Clc1ccc(C(c2ccccc2Cl)C(Cl)(Cl)Cl)cc1 (configuration not stated)
inactive: [4] | [8] | [9]
active: [1] 20.4 µM | [2] 21.5 µM | [3] 16.1 µM | [5] 26.4 µM | [6] 19.1 µM | [7] 19.5 µM

Cc1cc(-c2ccc(N)c(C)c2)ccc1N
not listed: [10]
inactive: all other assays above

Nn1cnnc1
not listed: [10]
inactive: all other assays above

ClC1=C(Cl)[C@]2(Cl)[C@@H]3[C@H]4C[C@H]([C@@H]5O[C@H]45)[C@@H]3[C@@]1(Cl)C2(Cl)Cl
active: [3] 9.88 µM | [4] 7.22 µM | [7] 3.97 µM
not listed: [10]
inactive: all other assays above

CN(C)CCO
not listed: [10]
inactive: all other assays above

Cc1cc2c3c(c1)C(c1ccccc1)=N[C@@H](NC(=O)c1ccncc1)C(=O)N3CC2
not listed: [10]
inactive: all other assays above

C=CC(N)=O
not listed: [10]
inactive: all other assays above

N#Cc1ccc(N(CC(N)=O)CC(F)(F)F)cc1C(F)(F)F
not listed: [10]
inactive: all other assays above

CCC(=O)O[C@H]1CC[C@H]2[C@@H]3CCC4=CC(=O)CC[C@]4(C)[C@H]3CC[C@]12C
inactive: [4] | [8] | [9]
active: [1] 27.3 µM | [2] 38.8 µM | [3] 28.4 µM | [5] 20.7 µM | [6] 34 µM | [7] 33.5 µM

O=S(=O)(O)C(F)(F)C(F)(F)C(F)(F)C(F)(F)F
not listed: [10]
inactive: all other assays above

Cc1cccc(C)c1N
not listed: [10]
inactive: all other assays above

CCOC(=O)C(O)(c1ccc(Cl)cc1)c1ccc(Cl)cc1
active: [1] 31.1 µM | [2] 39.4 µM | [3] 34.5 µM | [4] 8.5 µM | [5] 37.3 µM | [6] 32.2 µM | [7] 32.2 µM
inactive: [8] | [9]

CCC(C)(c1ccc(O)cc1)c1ccc(O)cc1
inactive: [2] | [8] | [9]
active: [1] 22.9 µM | [3] 30 µM | [4] 20 µM | [5] 39 µM | [6] 32.1 µM | [7] 24.3 µM

Cc1ccccc1CO[C@@H]1C[C@@]2(C(C)C)CC[C@]1(C)O2
active: [3] 31.3 µM
not listed: [10]
inactive: all other assays above

Cc1ccccc1O
not listed: [10]
inactive: all other assays above

Oc1c(Cl)c(Cl)c(Cl)c(Cl)c1Cl
inactive: [1] | [2] | [5] | [9]
active: [1] 20 µM | [2] 34.5 µM | [3] 15.4 µM and 13 µM | [5] 14.1 µM | [6] 8.49 µM and 9.69 µM | [7] 10.2 µM and 9.07 µM | [8] 4.33 µM and 28.2 µM | [9] 20 µM

O=C(O)C(F)(F)C(F)(F)C(F)(F)C(F)(F)C(F)(F)C(F)(F)C(F)(F)C(F)(F)C(F)(F)F
inactive: [1] | [2] | [5] | [6] | [9]
active: [1] 53.6 µM and 47 µM | [2] 58.5 µM and 52.5 µM | [3] 31.3 µM and 53 µM and 51.6 µM | [6] 50.1 µM and 49.5 µM | [7] 36.5 µM and 52.1 µM and 55 µM | [8] 29.6 µM and 12.6 µM and 15.8 µM

ClC1=C(Cl)[C@]2(Cl)[C@@H]3[C@@H](Cl)[C@H]4O[C@H]4[C@@H]3C1(Cl)C2(Cl)Cl
active: [3] 11.9 µM
not listed: [10]
inactive: all other assays above

CC1=C2C[C@H]3[C@@H](CC=C4C[C@@H](O)CC[C@@]43C)[C@@H]2CC[C@]12O[C@@H]1C[C@H](C)CN[C@H]1[C@H]2C
active: [5] 4.9 µM
not listed: [10]
inactive: all other assays above

Sc1ccccc1
not listed: [10]
inactive: all other assays above

CCOCCOC(C)=O
not listed: [10]
inactive: all other assays above

Cc1cc(O)ccc1Cl
not listed: [10]
inactive: all other assays above

O=C(O)C(F)(F)C(F)(F)C(F)(F)C(F)(F)C(F)(F)C(F)(F)C(F)(F)C(F)(F)F
inactive: [1] | [2] | [10] | [3] | [5] | [6] | [7] | [9]
active: [3] 54.3 µM and 51.6 µM | [7] 44 µM and 46.1 µM | [8] 34.8 µM and 49.8 µM

CC(c1ccc(O)cc1)(c1ccc(O)cc1)c1ccc(O)cc1
active: [3] 28 µM | [5] 39 µM | [6] 31.9 µM | [7] 20 µM
not listed: [10]
inactive: all other assays above

ClC1=C(Cl)[C@]2(Cl)[C@@H]3[C@@H]4C[C@@H]([C@H]5O[C@@H]45)[C@@H]3[C@@]1(Cl)C2(Cl)Cl
active: [3] 12.5 µM | [5] 13.7 µM
not listed: [10]
inactive: all other assays above

Clc1ccc(Cl)cc1
not listed: [10]
inactive: all other assays above

C[C@]12CCC(=O)C=C1CC[C@@H]1[C@@H]2CC[C@@]2(C)[C@H]1CC[C@]2(C)O
active: [3] 28.3 µM | [4] 9.79 µM
not listed: [10]
inactive: all other assays above

COc1ccc(O)c(C(C)(C)C)c1
not listed: [10]
inactive: all other assays above

CCCCCCOC(=O)c1ccccc1C(=O)OCCCCCC
active: [1] 31.1 µM | [3] 15.1 µM | [6] 29.3 µM
not listed: [10]
inactive: all other assays above
